Several values for one entry are separate records, joined by “and”; a condition that tells them apart may be missing. Identical values can stand only once.
Experiments:
[1] = molecular target: T1, Muscle, skeletal receptor tyrosine-protein kinase (Homo sapiens) (UniProt O15146); settings: at 1 µM;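 further: reported value is the mean percent inhibition of MuSK kinase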
T1 sequence (whole entry): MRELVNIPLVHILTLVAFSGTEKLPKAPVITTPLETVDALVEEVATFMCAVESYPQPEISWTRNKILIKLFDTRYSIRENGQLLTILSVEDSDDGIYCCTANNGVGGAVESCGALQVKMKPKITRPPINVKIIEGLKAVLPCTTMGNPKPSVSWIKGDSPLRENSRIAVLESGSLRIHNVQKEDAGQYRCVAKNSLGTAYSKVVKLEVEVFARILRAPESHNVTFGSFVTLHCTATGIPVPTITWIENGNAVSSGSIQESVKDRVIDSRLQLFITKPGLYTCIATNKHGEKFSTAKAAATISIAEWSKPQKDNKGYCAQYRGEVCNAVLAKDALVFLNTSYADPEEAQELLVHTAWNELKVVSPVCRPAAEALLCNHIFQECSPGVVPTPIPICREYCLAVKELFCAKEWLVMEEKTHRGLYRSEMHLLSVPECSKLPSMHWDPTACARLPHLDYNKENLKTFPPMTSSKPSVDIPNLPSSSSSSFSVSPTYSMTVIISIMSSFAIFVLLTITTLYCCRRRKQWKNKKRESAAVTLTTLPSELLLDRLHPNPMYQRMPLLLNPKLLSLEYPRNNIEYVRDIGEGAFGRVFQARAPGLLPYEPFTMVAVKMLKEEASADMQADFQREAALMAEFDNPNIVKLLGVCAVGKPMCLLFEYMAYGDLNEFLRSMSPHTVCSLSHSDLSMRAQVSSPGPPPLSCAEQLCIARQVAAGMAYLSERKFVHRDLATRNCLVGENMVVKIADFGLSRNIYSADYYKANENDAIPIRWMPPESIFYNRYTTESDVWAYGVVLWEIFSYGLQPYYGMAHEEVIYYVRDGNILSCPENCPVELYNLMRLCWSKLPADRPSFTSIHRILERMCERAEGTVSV

[2] = molecular target: Platelet-derived growth factor receptor alpha (Homo sapiens) (UniProt P16234); settings: at 0.1 µM
Chain of Platelet-derived growth factor receptor alpha (Homo sapiens) (P16234 whole entry): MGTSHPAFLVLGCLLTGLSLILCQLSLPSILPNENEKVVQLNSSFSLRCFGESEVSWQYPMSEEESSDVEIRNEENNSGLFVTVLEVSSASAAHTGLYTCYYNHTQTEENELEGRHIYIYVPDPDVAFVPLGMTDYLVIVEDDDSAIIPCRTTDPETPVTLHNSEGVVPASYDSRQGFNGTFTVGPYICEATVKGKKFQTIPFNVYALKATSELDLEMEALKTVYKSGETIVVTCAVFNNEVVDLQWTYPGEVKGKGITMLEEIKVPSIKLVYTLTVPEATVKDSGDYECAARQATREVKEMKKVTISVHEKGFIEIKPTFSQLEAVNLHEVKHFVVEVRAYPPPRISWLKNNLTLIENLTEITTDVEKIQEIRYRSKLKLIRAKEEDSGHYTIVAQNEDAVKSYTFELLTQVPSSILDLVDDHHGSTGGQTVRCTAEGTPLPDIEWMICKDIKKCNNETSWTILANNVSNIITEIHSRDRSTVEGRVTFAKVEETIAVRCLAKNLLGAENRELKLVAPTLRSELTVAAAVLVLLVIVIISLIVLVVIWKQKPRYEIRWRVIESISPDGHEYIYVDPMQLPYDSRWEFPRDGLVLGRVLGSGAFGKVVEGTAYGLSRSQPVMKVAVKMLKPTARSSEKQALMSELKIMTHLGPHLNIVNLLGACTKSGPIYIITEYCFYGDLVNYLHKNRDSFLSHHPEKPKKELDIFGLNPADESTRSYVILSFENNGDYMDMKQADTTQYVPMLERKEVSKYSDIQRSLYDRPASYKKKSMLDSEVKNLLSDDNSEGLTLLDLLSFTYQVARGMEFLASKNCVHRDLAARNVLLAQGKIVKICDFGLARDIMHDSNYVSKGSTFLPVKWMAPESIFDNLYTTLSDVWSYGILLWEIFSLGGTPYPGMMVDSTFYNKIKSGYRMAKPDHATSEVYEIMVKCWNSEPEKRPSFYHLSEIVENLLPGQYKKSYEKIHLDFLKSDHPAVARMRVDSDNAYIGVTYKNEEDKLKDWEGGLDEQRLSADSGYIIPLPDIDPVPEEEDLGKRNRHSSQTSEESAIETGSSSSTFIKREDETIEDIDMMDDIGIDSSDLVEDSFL

[3] = molecular target: Platelet-derived growth factor receptor alpha (Homo sapiens) (UniProt P16234); settings: at 1 µM
[4] = tested on: Platelet-derived growth factor receptor alpha (Homo sapiens), P16234 [D842V]; settings: at 0.1 µM
Chain of Platelet-derived growth factor receptor alpha (Homo sapiens), P16234 [D842V] (P16234 whole entry D842V): as the sequence (P16234 whole entry) above, with D842V counted along it

[5] = tested on: Platelet-derived growth factor receptor alpha (Homo sapiens), P16234 [D842V]; settings: at 1 µM
[6] = tested on: Platelet-derived growth factor receptor alpha (Homo sapiens), P16234 [T674I]; settings: at 0.1 µM
[7] = tested on: Platelet-derived growth factor receptor alpha (Homo sapiens), P16234 [T674I]; settings: at 1 µM
[8] = tested on: Platelet-derived growth factor receptor alpha (Homo sapiens), P16234 [V561D]; settings: at 0.1 µM
[9] = tested on: Platelet-derived growth factor receptor alpha (Homo sapiens), P16234 [V561D]; settings: at 1 µM
[10] = molecular target: Platelet-derived growth factor receptor beta (Homo sapiens) (UniProt P09619); settings: at 0.1 µM
Chain of Platelet-derived growth factor receptor beta (Homo sapiens) (P09619 whole entry): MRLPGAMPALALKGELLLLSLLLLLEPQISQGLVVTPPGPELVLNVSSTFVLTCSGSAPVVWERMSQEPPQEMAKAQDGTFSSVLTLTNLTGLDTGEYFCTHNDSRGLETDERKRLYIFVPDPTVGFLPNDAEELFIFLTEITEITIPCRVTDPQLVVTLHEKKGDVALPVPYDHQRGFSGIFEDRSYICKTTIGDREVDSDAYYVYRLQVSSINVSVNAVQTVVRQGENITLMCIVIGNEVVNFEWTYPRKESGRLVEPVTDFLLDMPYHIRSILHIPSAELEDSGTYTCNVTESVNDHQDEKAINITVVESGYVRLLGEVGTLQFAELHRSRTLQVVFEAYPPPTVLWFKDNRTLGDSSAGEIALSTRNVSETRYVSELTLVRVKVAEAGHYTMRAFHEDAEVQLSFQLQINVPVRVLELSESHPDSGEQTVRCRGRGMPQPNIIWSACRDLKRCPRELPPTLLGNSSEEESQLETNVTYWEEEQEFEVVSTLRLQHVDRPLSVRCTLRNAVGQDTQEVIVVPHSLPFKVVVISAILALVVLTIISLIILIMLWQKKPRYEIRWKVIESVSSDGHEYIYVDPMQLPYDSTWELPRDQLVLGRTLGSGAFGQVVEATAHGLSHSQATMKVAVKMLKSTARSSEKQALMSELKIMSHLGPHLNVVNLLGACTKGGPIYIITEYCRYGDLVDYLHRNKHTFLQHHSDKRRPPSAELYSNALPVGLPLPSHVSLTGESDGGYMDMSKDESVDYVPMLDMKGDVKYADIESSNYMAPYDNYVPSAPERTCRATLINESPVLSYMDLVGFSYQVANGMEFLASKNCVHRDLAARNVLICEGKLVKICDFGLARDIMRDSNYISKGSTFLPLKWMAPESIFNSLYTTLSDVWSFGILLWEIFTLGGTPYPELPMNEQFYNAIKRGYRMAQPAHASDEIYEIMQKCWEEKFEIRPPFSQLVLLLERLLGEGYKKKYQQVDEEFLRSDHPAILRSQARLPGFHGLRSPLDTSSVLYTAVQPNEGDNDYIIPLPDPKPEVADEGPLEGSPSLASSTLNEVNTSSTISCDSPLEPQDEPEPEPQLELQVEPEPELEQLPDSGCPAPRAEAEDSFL

[11] = molecular target: Platelet-derived growth factor receptor beta (Homo sapiens) (UniProt P09619); settings: at 1 µM
[12] = molecular target: Tyrosine-protein kinase FRK (Homo sapiens) (UniProt P42685); settings: at 0.1 µM
Chain of Tyrosine-protein kinase FRK (Homo sapiens) (P42685 whole entry): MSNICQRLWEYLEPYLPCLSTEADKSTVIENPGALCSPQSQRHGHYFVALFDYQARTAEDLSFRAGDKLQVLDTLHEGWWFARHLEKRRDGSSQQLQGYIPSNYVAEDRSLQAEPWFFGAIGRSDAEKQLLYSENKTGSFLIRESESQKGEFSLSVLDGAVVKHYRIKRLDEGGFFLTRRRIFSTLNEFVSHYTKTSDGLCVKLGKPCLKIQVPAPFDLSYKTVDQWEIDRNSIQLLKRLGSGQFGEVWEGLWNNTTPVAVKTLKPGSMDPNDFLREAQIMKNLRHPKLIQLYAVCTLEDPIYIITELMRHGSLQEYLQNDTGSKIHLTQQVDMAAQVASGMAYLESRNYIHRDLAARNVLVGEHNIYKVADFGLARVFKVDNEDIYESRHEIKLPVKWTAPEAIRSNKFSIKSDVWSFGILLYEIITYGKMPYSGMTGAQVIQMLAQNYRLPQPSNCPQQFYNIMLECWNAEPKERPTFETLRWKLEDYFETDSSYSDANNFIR

[13] = molecular target: Tyrosine-protein kinase FRK (Homo sapiens) (UniProt P42685); settings: at 1 µM
[14] = molecular target: Protein-tyrosine kinase 2-beta (Homo sapiens) (UniProt Q14289); settings: at 0.1 µM
[15] = molecular target: Protein-tyrosine kinase 2-beta (Homo sapiens) (UniProt Q14289); settings: at 1 µM
[16] = molecular target: Proto-oncogene tyrosine-protein kinase receptor Ret (Homo sapiens) (UniProt P07949); settings: at 0.1 µM
[17] = molecular target: Proto-oncogene tyrosine-protein kinase receptor Ret (Homo sapiens) (UniProt P07949); settings: at 1 µM
[18] = tested on: Proto-oncogene tyrosine-protein kinase receptor Ret (Homo sapiens), P07949 [V804L]; settings: at 0.1 µM
[19] = tested on: Proto-oncogene tyrosine-protein kinase receptor Ret (Homo sapiens), P07949 [V804L]; settings: at 1 µM
[20] = tested on: Proto-oncogene tyrosine-protein kinase receptor Ret (Homo sapiens), P07949 [Y791F]; settings: at 0.1 µM
Chain of Proto-oncogene tyrosine-protein kinase receptor Ret (Homo sapiens), P07949 [Y791F] (P07949 whole entry Y791F): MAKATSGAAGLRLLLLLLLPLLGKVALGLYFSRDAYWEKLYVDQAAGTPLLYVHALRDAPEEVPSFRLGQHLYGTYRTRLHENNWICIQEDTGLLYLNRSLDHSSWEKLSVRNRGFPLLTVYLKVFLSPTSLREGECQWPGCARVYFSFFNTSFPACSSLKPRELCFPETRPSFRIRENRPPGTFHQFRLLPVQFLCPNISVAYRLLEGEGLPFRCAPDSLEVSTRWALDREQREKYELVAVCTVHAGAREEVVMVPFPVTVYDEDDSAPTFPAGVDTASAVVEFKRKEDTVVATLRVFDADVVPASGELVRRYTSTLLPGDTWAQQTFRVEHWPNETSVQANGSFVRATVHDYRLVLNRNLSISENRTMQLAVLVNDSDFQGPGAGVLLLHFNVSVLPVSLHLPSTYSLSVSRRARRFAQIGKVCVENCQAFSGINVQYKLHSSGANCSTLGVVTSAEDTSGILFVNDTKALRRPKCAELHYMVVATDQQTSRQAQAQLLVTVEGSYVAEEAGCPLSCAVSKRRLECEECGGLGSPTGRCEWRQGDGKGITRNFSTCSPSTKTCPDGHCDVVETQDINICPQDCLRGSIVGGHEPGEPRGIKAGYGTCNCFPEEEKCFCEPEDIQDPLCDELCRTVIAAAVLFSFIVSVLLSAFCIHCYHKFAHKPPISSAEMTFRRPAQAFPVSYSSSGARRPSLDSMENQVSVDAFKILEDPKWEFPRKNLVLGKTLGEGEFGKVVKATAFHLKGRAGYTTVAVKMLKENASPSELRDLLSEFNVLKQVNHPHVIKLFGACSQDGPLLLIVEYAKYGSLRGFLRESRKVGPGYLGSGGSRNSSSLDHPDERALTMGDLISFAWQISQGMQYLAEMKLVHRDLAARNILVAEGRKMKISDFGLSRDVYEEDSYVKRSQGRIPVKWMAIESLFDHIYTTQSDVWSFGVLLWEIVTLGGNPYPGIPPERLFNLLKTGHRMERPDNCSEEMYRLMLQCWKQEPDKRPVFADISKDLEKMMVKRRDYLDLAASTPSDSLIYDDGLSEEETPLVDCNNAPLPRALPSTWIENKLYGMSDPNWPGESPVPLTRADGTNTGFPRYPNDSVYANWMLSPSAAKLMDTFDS

Row | SMILES | inhibition [1] | inhibition [2] | inhibition [3] | inhibition [4] | inhibition [5] | inhibition [6] | inhibition [7] | inhibition [8] | inhibition [9] | inhibition [10] | inhibition [11] | inhibition [12] | inhibition [13] | inhibition [14] | inhibition [15] | inhibition [16] | inhibition [17] | inhibition [18] | inhibition [19] | inhibition [20]
1 | CCCNc1cccc(-n2ncc3c(N/N=C/c4ccncc4)ncnc32)c1 | 49.9% | 29.4% | 78.4% | 16.3% | 71% | 11.7% | 38.2% | 15.3% | 68.4% | 27.1% | 78.8% | 0.57% | 3.14% | 2.47% | 12.2% | 15% | 54.7% | 7.89% | 40.7% | 16.4%
2 | COc1c(C(N)=O)cc(-c2ccc(Cl)cc2)cc1-c1ccc(S(N)(=O)=O)cc1 | 7.45% | 3.49% | 9.97% | 2.3% | 2.99% | 2.39% | 4.51% | 3.68% | 5.56% | 2.5% | 1.5% | 2.55% | 3.5% | 5.92% | 12.1% | 2.82% | 4.87% | 6.61% | 9.45% | 6.18%
3 | O=C(O[C@H]1CN[C@H](C#Cc2cc3ncnc(Nc4ccc5c(ccn5Cc5cc(F)ccc5F)c4)c3s2)C1)N1CCOCC1 | 4.92% | 6.05% | 12.3% | 2.95% | 3.49% | 5.88% | 6.54% | 7.32% | 5.97% | 2.48% | 7.68% | 3.08% | 2.35% | 13.2% | 5.45% | 2.76% | 4.91% | 2.75% | 4.26% | 1.9%
4 | CN1CCC(n2cnc(-c3ccc(F)cc3)c2-c2ccnc(NCCO)n2)CC1 | 3.41% | 13.6% | 14.4% | 5.63% | 8.15% | 7.46% | 9.01% | 7.95% | 3.97% | 8.62% | 20.7% | 0.17% | 1.02% | 6.77% | 18% | 1.17% | 1.73% | 4.71% | 10.8% | 5.21%
5 | NS(=O)(=O)c1ccc(N/N=C2\C(=O)Nc3ccc(C(=O)NCc4ccncc4)cc32)cc1 | 21.9% | 23.6% | 69.4% | 18.8% | 71.5% | 3.72% | 16.9% | 15.6% | 61.3% | 45.6% | 85.3% | 1.15% | 0.41% | 3.79% | 8.61% | 11.1% | 49.3% | 31.4% | 75.2% | 10.6%
6 | Cc1cc(O)cc(C)c1/C=C/c1cncc(C(=O)OC(C)(C)C)c1 | 3.99% | 9.43% | 42.6% | 5.23% | 14.7% | 4.63% | 5.73% | 14.4% | 51% | 9.17% | 43.3% | 3.51% | 20.1% | 13.2% | 7.22% | 5.39% | 7.34% | 3.42% | 11.6% | 4.05%
7 | COc1cc(Nc2ncc(-c3ccccc3)o2)cc(OC)c1 | 4.72% | 17.5% | 54.3% | 4.08% | 12.3% | 19.5% | 76.4% | 38.5% | 64.3% | 20.5% | 62.9% | 0.8% | 4.62% | 6.76% | 9.54% | 7.16% | 8.97% | 4.73% | 11.9% | 8.14%
8 | NS(=O)(=O)c1cccc(N/C=C2\C(=O)Nc3ccccc32)c1 | 12.1% | 7.39% | 26.2% | 4.57% | 15.1% | 9.22% | 46.1% | 5.48% | 31.2% | 4.88% | 22.3% | 3.47% | 5.58% | 14.1% | 27.4% | 7.9% | 30.6% | 11% | 48.6% | 10.1%
9 | FC(F)(F)CNc1nccc(-c2cnn3ncccc23)n1 | -2.34% | 0.78% | 10.1% | – | 4.9% | 1.52% | 4.54% | 0.59% | 2.85% | 2.11% | 3.09% | 1.82% | 1.72% | -0.29% | 2.94% | 3.97% | 2.84% | 1.22% | 3.68% | 1.04%
10 | CN1CCC(C(=O)Nc2n[nH]c3nc(-c4ccc(O)cc4)c(Br)cc23)CC1 | 9.34% and 7.11% | 5.64% and 6.91% | 27.9% and 21.1% | 2.54% and 0.22% | 16.3% and 9.77% | 5.57% and 1.83% | 9.37% and 7.73% | 5.98% and 2.37% | 19.9% and 16.1% | 7.32% and 7.22% | 22.6% and 17.3% | 1.77% and -0.83% | 2.31% and 3.98% | 10.8% and -4.15% | 12.9% and 6.02% | 7.08% and 5.43% | 9.97% and 0.25% | 4.68% and 1.68% | – | 4.94% and 4.6%
11 | N#Cc1cccc(Nc2ncc(-c3ccccc3)o2)c1 | 2.86% | 5.63% | 17% | 1.11% | 3.47% | 6.26% | 36.3% | 16.2% | 36.8% | 7.37% | 26.1% | 0.92% | 3.54% | 1.87% | 7.64% | 2.14% | 3.79% | 0.71% | 14.4% | 0.39%
12 | COc1cc(N2CCN(C(C)C)CC2)ccc1Nc1nc(Nc2cccc3ncccc23)c2cc[nH]c2n1 | 9.48% | 2.96% | 15.3% | 0.2% | 5.09% | 2.09% | 2.26% | 3.08% | 14.8% | 1.3% | 8.9% | 0.82% | 1.26% | 15.2% | 93.1% | 4.55% | 3.04% | 7.14% | 14% | 8.29%
13 | CC(C)c1ccc(-c2cc(-c3c[nH]nc3-c3ccccn3)ccn2)cc1 | 6.85% | 10% | 19.8% | 5.82% | 34.2% | 4.22% | 3.25% | 5.56% | 20.6% | 3.19% | 11.4% | -0.8% | -0.88% | 1.78% | 3.36% | 2.14% | 5.62% | 3.27% | 2.58% | 5.08%
14 | COc1cccc(Nc2nccc(-c3cnn4ncccc34)n2)c1 | 25.3% | 14.3% | 49.3% | 6.1% | 47.1% | 12.6% | 80.7% | 26.4% | 64.1% | 23.9% | 70% | 0.08% | 4.45% | 28.5% | 86.6% | 1.21% | 17.1% | 3.16% | 22.6% | 2.74%
